Shown are actives, neighbours in structure and some others; about 1.6% of the full set was active somewhere.
KCNQ2 enhance: enhances the rat KCNQ2 potassium channel; O88943; CHO-K1 KCNQ2, FluxOR thallium flux fluorescence; active compounds read high; B-score at 10 µM; 0.54% of 310,000 active; AID 2239;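 active means fluorescence ratio B-score at least 3 SD of library B-scores, with initial fluorescence B-score within 3 of them, cut at about 5.3 in these data; same plate scores as AID 2156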;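 further: B-score of peak minus minimum over baseline fluorescence ratio after K+ and Tl+ stimulus; positive B-score means potentiation of KCNQ2 with more thallium influx and brighter signal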
Target sequence (O88943 whole entry, looked up): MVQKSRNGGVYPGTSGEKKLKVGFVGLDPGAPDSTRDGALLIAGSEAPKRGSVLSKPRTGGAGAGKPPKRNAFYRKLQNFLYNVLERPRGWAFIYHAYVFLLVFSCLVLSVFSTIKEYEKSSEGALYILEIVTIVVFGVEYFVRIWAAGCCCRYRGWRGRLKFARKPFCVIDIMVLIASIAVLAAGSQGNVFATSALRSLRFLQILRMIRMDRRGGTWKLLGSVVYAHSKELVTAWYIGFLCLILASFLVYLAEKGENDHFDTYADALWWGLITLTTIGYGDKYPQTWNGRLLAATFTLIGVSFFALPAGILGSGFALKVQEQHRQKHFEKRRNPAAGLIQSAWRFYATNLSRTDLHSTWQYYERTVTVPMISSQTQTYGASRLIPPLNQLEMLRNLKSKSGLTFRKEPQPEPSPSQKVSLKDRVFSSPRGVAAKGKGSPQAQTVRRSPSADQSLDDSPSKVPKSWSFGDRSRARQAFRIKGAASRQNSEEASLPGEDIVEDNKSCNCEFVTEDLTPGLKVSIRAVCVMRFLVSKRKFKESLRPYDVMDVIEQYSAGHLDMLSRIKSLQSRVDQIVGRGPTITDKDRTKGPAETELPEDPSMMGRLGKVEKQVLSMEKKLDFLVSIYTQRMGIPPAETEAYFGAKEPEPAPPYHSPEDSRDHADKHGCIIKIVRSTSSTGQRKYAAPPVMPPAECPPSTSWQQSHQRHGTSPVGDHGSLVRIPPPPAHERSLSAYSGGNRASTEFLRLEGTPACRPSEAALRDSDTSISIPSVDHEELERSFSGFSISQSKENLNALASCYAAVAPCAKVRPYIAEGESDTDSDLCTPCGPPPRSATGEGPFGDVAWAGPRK
KCNQ2 inh: inhibitors of rat KCNQ2 potassium channel; B-score at 10 µM; AID 2156; O88943; 1.1% of 310,000 active; CHO-K1 KCNQ2, FluxOR thallium flux, 20 min; active compounds read low;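 active means fluorescence ratio B-score at most minus 3 library SDs, with starting brightness B-score within 2 library SDs, cut at about -5.5 in these data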
* hit, by the source's call; i = inactive; x = not tested or not shown.

SMILES	KCNQ2 enhance	KCNQ2 inh
CCNc1c(NC(=O)c2cccs2)c(=O)oc2ccccc12	x	i
O=C(N1CCN(c2ccc(F)cc2)CC1)C12CC3CC(CC(C3)C1)C2	x	i
Cc1oc(-c2nc3ccccc3n2C)cc1C(=O)c1ccccc1	-6.6	-6.6*
COC(=O)c1cn(C(=O)c2ccccc2)c2ccccc12	x	i
O=S1(=O)C=C(Oc2ccc(F)cc2)c2ccccc21	0.45	i
CC(C)N(C(=O)CSc1nc2ccccc2n1-c1ccccc1)C(C)C	-6	-6*
Cc1ccc2cc(C#N)c(NCCNC(=S)NCCCN(C)C)nc2c1C	x	i
O=C(c1ccc(Cl)c(S(=O)(=O)NCc2ccccc2)c1)N1CCN(c2ccccn2)CC1	-5.8	-5.8*
Cc1nc(SCC(=O)NC(C)(C)C)c2c(-c3cccs3)csc2n1	-6.2	-6.2*
Cc1nc(NC(=O)c2ccccc2)sc1-c1csc(Nc2cccc(F)c2)n1	0.54	i
O=C(Nc1ccccc1Cl)c1cc2ccccc2o/c1=N\O	-5.6	-5.6*
CC(C)(C)NC(=O)C(=O)NN=C1CCCCCCCCCCC1	1	i
COc1cccc(CNC(=O)C2CSC3(C)CCC(=O)N23)c1 (stereo not given)	x	i
O=C(O)c1ccccc1NC(=O)C(c1ccccc1)c1ccccc1	1.4	i
O=C(CCC1CCCC1)Nc1ccccc1-c1ccccc1	23*	i
O=C(Nc1scc(-c2ccccc2)c1C(=O)O)c1ccccc1F	x	i
O=C(NCc1cccnc1)/C(=C/c1ccc(-c2ccc(Cl)cc2)o1)S(=O)(=O)c1ccccc1	-6.2	-6.2*
CCN(Cc1ccccc1)S(=O)(=O)c1cc(C(=O)NC2CCCCCC2)ccc1OC	-6.8	-6.8*
COc1ccccc1OCC(=O)N/N=C/c1cccc2cccnc12	0.03	i
COCCCN1C(=O)C2C(C(=O)Nc3cccc(Cl)c3)C3C=CC2(O3)C1C(=O)NC1CCCCC1 (stereo not given)	x	i
CC(=O)OC[C@H]1O[C@@H](n2ncc(=O)[nH]c2=O)[C@H](OC(C)=O)[C@@H]1OC(C)=O	0.09	i
O=C(NCc1ccco1)c1cc2nc(C3CC3)cc(C(F)(F)F)n2n1	0.43	i
CC1CC(=O)N(CC(=O)Nc2ccc(F)cc2)c2ccccc2S1(=O)=O (stereo not given)	0.28	i
CC(C)N=C1NN=C(c2ccc(Cl)c(Cl)c2)CS1	x	i
Cc1[nH]c2ccccc2c1NC(=O)CN1CCN(C(=O)c2ccco2)CC1	1.1	i
SMILES	KCNQ2 enhance	KCNQ2 inh
COC(=O)[C@@H]1CC[C@H](C)[C@@H](c2ccc(C)cc2)N1C(=O)c1ccc(/C=N/OC[C@@H](O)COCc2ccco2)cc1	x	i
CC1CCCCC1NC(=O)C1CCC(CNS(=O)(=O)c2ccccc2)CC1 (stereo not given)	0.43	i
Cc1cc([N+](=O)[O-])nn1CC(=O)NC1CCCCC1	0.58	i
CCCCOc1ccc(C(=O)NCC(=O)NCC(c2ccc(F)cc2)N2CCOCC2)cc1 (stereo not given)	1.3	i
COc1ccc(CCC(C)NCc2ccc(Cl)c(Cl)c2)cc1 (stereo not given)	x	i
O=C(NCCCN1CCOCC1)c1ccccc1N1C(=O)[C@@H]2Cc3c([nH]c4ccccc34)C(c3ccc(F)cc3)N2C1=O (stereo not given in full)	-7.1	-7.1*
Fc1ccc(-n2cc(-c3ccccc3)c3c(NN4CCOCC4)ncnc32)cc1	0.01	i
CCn1nc(C(=O)OCC(=O)c2ccc(F)cc2)c2ccccc2c1=O	1.1	i
CN1C(=O)c2ccc(NC(=S)NC(=O)C(C)(C)C)cc2C1=O	0.42	i
COc1cc(OC)c(OC)cc1CN(C)C(c1ccccc1)c1nnnn1-c1ccccc1C (stereo not given)	x	i
CCN(Cc1ccccc1)C(=O)c1cc(-c2ccc(OC)c(OC)c2)nc2ccccc12	-6.4	-6.4*
CCC1(C)Cc2ccccc2-c2nc(-c3ccccc3)oc(=O)c21 (stereo not given)	-5.5	-5.5*
O=C(Nc1cccnc1)c1cc(-c2ccccc2)on1	1.4	i
CC1(C)CCc2cc(CN3CCN(c4ccccn4)CC3)ccc2O1	1.7	i
O=C(NC(=S)Nc1ccccc1F)C1CCCCC1	x	i
Cc1cc2ccccc2n2c(SCC(=O)NCC3CCCO3)nnc12 (stereo not given)	0.1	i
Cc1cccc(C)c1N(CC(=O)NCc1ccco1)C(=O)CNS(=O)(=O)c1ccc(F)cc1	x	i
CCC(C)[C@H]1CNCCN1CCc1cccc(F)c1 (stereo not given in full)	0.97	i
CC(C)(C)n1nnnc1C(c1ccc(C(F)(F)F)cc1)N(Cc1ccc(F)cc1)Cc1ccco1 (stereo not given)	-6.5	-6.5*
COc1ccc(CC(=O)NNS(=O)(=O)c2ccccc2[N+](=O)[O-])cc1	0.41	i

Assay outcomes: PubChem BioAssay, Johns Hopkins Ion Channel Center
